Source: PMC5540273 (PLoS ONE, 2017)

tested on: FES; details: concentration: 1 μM,replicates: in singlicate; n = 1
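Note: KINOMEscan kinase panel screen.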

Row | SMILES | %Inh [%]
1 | Cc1cc(C(=O)Nc2ccc(Oc3ccc4nc(NC(=O)C5CC5)cn4n3)cc2)nn1-c1ccccc1 | 16
2 | Cl.Cl.Nc1nc(-c2ccc3c(N)n[nH]c3c2)cc(N2CCCC(NC(=O)c3ccccc3)C2)n1 (centres unmarked) [GSK2286775] | 0
3 | CCN(CC)CCCCNc1ncc2cc(-c3c(Cl)cccc3Cl)c(NC(=O)NC(C)(C)C)nc2n1 | 21
4 | Cc1ccc2c(-c3ccncc3)c(-c3ccc(F)cc3)nn2c1.Cl [GW461484] | 0
5 | COc1ccc(C[C@@H](CN)NC(=O)c2cc(Br)c(-c3ccnc4[nH]ccc34)s2)cc1.Cl.Cl [GSK1389063] | 0
6 | O=C(NCCNc1ccnc(NCc2ccc(F)cc2)n1)c1cc2ccccc2s1 [GSK1379944] | 18
7 | CN(C)CCOc1ccc(-c2cc(-c3c[nH]nc3-c3ccccn3)ccn2)cc1 [GW835314] | 0
8 | CNC(=O)c1ccccc1Sc1ccc2c(/C=C/c3ccccn3)n[nH]c2c1 | 0
9 | NC(=O)c1cc(-c2ccccc2)cc2c(C3CCNCC3)c[nH]c12 [GSK301362] | 0
10 | CCn1c(-c2nonc2N)nc2c(C#CC(C)(C)O)nc(OCCN)cc21.Cl.Cl [GSK902056] | 19
11 | C[C@H]1Oc2cc(cnc2N)-c2c(nn(C)c2C#N)CN(C)C(=O)c2ccc(F)cc21 | 93.8
12 | C=CC(=O)Nc1cc2c(Nc3ccc(F)c(Cl)c3)ncnc2cc1OCCCN1CCOCC1 [GW781483] | 0
13 | Cc1ccc(-n2nc(C(C)(C)C)cc2NC(=O)Nc2ccc(OCCN3CCOCC3)c3ccccc23)cc1 [GW839464] | 7
14 | Cc1cc2cn[nH]c2cc1-c1cccc2c(N)c(C(N)=O)nnc12 | 72
